Results published in PubChem BioAssay (NCI).
Compounds without any hit were thinned out: in the full panel of roughly 83,000, 20% have a hit.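 The test compound was applied at a single concentration to cells in 96-well plates for 48 hours, and percent growth was recorded.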 Activity calls are given as the source filed them. How the source made its calls: active means growth percent below 10; inactive means the rest.

How the values were obtained:
Assay in all cases: NCI-60 one-dose screen, 48 h (100 = growth as untreated, 0 = no growth, -100 = all killed)
[1] = tested on: HT29 colon; conditions: 10 µM unless noted
[2] = tested on: SNB-75 CNS; conditions: 10 µM unless noted
[3] = tested on: SNB-19 CNS; conditions: 10 µM unless noted
[4] = tested on: U251 CNS; conditions: 10 µM unless noted
[5] = tested on: PC-3 prostate; conditions: 10 µM unless noted
[6] = tested on: SK-MEL-5 melanoma; conditions: 10 µM unless noted
[7] = tested on: UACC-62 melanoma; conditions: 10 µM unless noted
[8] = tested on: LOX IMVI melanoma; conditions: 10 µM unless noted
[9] = tested on: SK-MEL-28 melanoma; conditions: 10 µM
[10] = tested on: SK-MEL-2 melanoma; conditions: 10 µM unless noted
[11] = tested on: SN12C renal; conditions: 10 µM unless noted
[12] = tested on: UO-31 renal; conditions: 10 µM unless noted
[13] = tested on: TK-10 renal; conditions: 10 µM unless noted
[14] = tested on: ACHN renal; conditions: 10 µM unless noted
[15] = tested on: CAKI-1 renal; conditions: 10 µM unless noted
[16] = tested on: A498 renal; conditions: 10 µM unless noted
[17] = tested on: CCRF-CEM leukemia; conditions: 10 µM unless noted
[18] = tested on: MOLT-4 leukemia; conditions: 10 µM unless noted
[19] = tested on: SR leukemia; conditions: 10 µM unless noted

Measured: growth

NNC(=O)CNC(=O)Nc1n[nH]c(=S)s1
inactive: [1] 95.9% | [2] 92.1% | [3] 106% | [4] 105% | [5] 95.9% | [6] 105% | [7] 104% | [8] 98.1% | [9] 106% | [10] 97.7% | [11] 98.1% | [12] 73.6% | [13] 107% | [14] 94.4% | [15] 98.3% | [16] 98.3% | [17] 93% | [18] 89.5% | [19] 83.3%

O=C(NC1CCN(Cc2ccccc2)CC1)c1cc2nc(-c3ccc(Cl)s3)cc(C(F)(F)F)n2n1
active: [1] -84.3% | [4] -86.9% | [9] -97.4% | [10] -62.8% | [17] -21.7% | [18] -34.3% | [19] -8.99%
inactive: [2] 35.6% | [3] 101% | [5] 72.2% | [6] 89.1% | [7] 97.3% | [8] 45.2% | [11] 91.3% | [12] 96.1% | [13] 84.9% | [14] 96.4% | [15] 102% | [16] 98.6%

CCOc1cc(Cl)c(C(C)NC(=O)c2cccc(OC)c2)cc1OCC (centres undefined)
inactive: [3] 84.2% | [4] 22.5% | [10] 34.9% | [16] 26.2%
active: [1] -39.4% | [2] 7.33% | [5] 6.15% | [6] -96.8% | [7] -76% | [8] -68.9% | [9] -44.6% | [11] -23.3% | [12] -92.5% | [13] -62.4% | [15] -39.1% | [17] -24.5% | [18] -10.2% | [19] -19.1%

CCOC(=O)c1cnc2c(C)cccc2c1Nc1ccc(C(C)=O)cc1
active: [1] -67.4% | [4] -81.3% | [6] -91.8% | [8] -88.5% | [9] -93% | [10] -76.2% | [17] 1.73% | [18] -4.17% | [19] -28.5%
inactive: [2] 32.4% | [3] 40.6% | [5] 12.4% | [7] 12.3% | [11] 29.9% | [12] 13.3% | [13] 10.7% | [14] 17.7% | [15] 12% | [16] 46.5%

CCOC(=O)c1cnc2ccc(Cl)cc2c1NCCCN(C)C
inactive: [1] 27.3% | [2] 35.6% | [3] 24.5% | [5] 25.7% | [9] 50.1% | [11] 18.1% | [13] 33.8% | [16] 31%
active: [4] 8.33% | [6] -50.8% | [7] -15.6% | [8] 1.24% | [10] -0.411% | [12] -22.8% | [15] -4.21% | [17] -4.96% | [18] -5.58% | [19] -5.95%

CCn1c(-c2nonc2Nc2ccc(OC)cc2)nc2ccccc21
inactive: [1] 102% | [2] 91.6% | [3] 111% | [4] 101% | [5] 107% | [6] 104% | [7] 96.2% | [8] 107% | [9] 107% | [10] 105% | [11] 109% | [12] 90.1% | [13] 101% | [14] 108% | [15] 102% | [16] 78.8% | [17] 105% | [18] 116% | [19] 110%

Nc1nc(Nc2cccc(F)c2)nc2ccccc12
inactive: [2] 56.1% | [3] 57.5% | [4] 38% | [5] 44.3% | [6] 16% | [7] 41.3% | [8] 17.2% | [9] 44.4% | [10] 50.6% | [11] 34.2% | [12] 23.7% | [13] 29.9% | [15] 38.3% | [16] 43.9% | [17] 26.2% | [18] 39.5% | [19] 13.2%
active: [1] 6.89%

COc1ccccc1N1C(=N)S/C(=C\c2ccc(OCc3ccccc3F)cc2)C1=O
inactive: [1] 108% | [2] 76% | [3] 90.9% | [4] 78.9% | [5] 66.9% | [6] 92.5% | [7] 63.7% | [8] 80.1% | [9] 95% | [10] 82.7% | [11] 80.7% | [12] 59.2% | [13] 104% | [15] 81.6% | [16] 82% | [17] 65.8% | [18] 53% | [19] 73.4%

COc1ccc(C(O)(CCC(C)C)C(CN2CCOCC2)c2ccc(Cl)cc2)cc1 (centres undefined)
active: [1] 9% | [10] 2.58%
inactive: [2] 74.4% | [3] 83.6% | [4] 66.1% | [5] 53.8% | [6] 65.5% | [7] 60.9% | [8] 52.2% | [9] 54.1% | [11] 70.6% | [12] 62.8% | [13] 86% | [14] 57.4% | [16] 110% | [17] 34.2% | [18] 34.2% | [19] 10.7%

O=C(CSc1ccc2nnc(-c3cccc(F)c3)n2n1)Nc1ccc2c(c1)OCO2
active: [2] -22.3%
inactive: [1] 99.6% | [3] 100% | [4] 70.3% | [5] 40.1% | [6] 86.1% | [7] 83.2% | [8] 61.1% | [9] 79.7% | [10] 92.6% | [11] 80.5% | [12] 70.4% | [13] 112% | [14] 87.9% | [15] 84.1% | [16] 104% | [17] 32.5% | [18] 62.1% | [19] 56.3%

Nc1ncnc(N)c1NC(=O)c1ccc(OCc2ccccc2)cc1
inactive: [1] 96.3% | [2] 110% | [3] 103% | [4] 102% | [5] 106% | [6] 102% | [7] 99% | [8] 110% | [9] 117% | [10] 93.1% | [11] 98.9% | [12] 88.1% | [13] 99.3% | [15] 99.3% | [16] 98% | [17] 98.5% | [18] 96.8% | [19] 94%

CC(=O)Nc1nc2c(s1)CCc1c-2cn(S(=O)(=O)c2ccccc2)c1-c1ccccc1
inactive: [1] 78.1% | [2] 82.8% | [3] 93.6% | [4] 62.4% | [5] 40.9% | [6] 43.9% | [7] 58% | [8] 47.1% | [9] 95.1% | [10] 94.5% | [11] 76.8% | [12] 41.2% | [13] 85.9% | [14] 69.1% | [15] 56.9% | [16] 88.1% | [17] 43.1% | [18] 48.2% | [19] 28.1%

O=C(NC(=S)Nc1cccc(NC(=S)NC(=O)c2ccccc2)c1)c1ccccc1
inactive: [1] 74.1% | [3] 50.9% | [4] 60.1% | [5] 61.3% | [6] 80% | [7] 67% | [8] 71% | [9] 55.3% | [10] 66.1% | [11] 61.9% | [12] 84.6% | [13] 75.8% | [14] 60.6% | [16] 104% | [18] 103% | [19] 79.8%
active: [2] -2.29%

CCCCCCc1cc2cc(-c3nc4ccccc4[nH]3)c(=Nc3ccccc3C)oc2cc1O
active: [1] 2.75% | [9] -10.3% | [19] -14.5%
inactive: [2] 47.8% | [3] 71.7% | [4] 34% | [5] 37.6% | [6] 41.7% | [7] 54.5% | [8] 25.5% | [10] 47.2% | [11] 45.8% | [12] 20.3% | [13] 46.8% | [14] 51% | [16] 79.7% | [17] 25.3% | [18] 21%

FC(F)(F)c1cccc(Nc2nc3ccccc3nc2Nc2cccc(C(F)(F)F)c2)c1
active: [1] -53.7% | [2] -92.3% | [3] 7.81% | [4] -34% | [6] -95.6% | [7] -62.6% | [8] -79.4% | [9] -85.5% | [10] -62.5% | [12] -74.7% | [13] -50.1% | [14] -21.5% | [15] -1.66% | [17] -2.8% | [18] -11.2% | [19] -29.4%
inactive: [5] 15.4% | [11] 32.3% | [16] 54%

CCc1ccc(CNCC(O)c2ccccc2)cc1 (centres undefined)
active: [19] 3.88%
inactive: [1] 28.7% | [2] 61.8% | [3] 79.7% | [4] 60% | [5] 52.7% | [6] 68.6% | [7] 84.5% | [8] 68.7% | [9] 74.7% | [10] 90.9% | [11] 76.4% | [12] 34.6% | [13] 80.7% | [14] 72.2% | [15] 66.4% | [16] 67.8% | [17] 28.7% | [18] 19.2%

CCOc1ccc(Nc2ccnc3cc(Cl)ccc23)cc1
active: [1] 1.61% | [2] 1.25% | [4] 4.87% | [5] 4.74% | [6] -12.5% | [8] -22.3% | [10] -40.5% | [11] 7.43% | [12] -12.8% | [13] 7.11% | [15] 2.27% | [16] -19.5% | [17] 3.77% | [18] 4.04% | [19] 0.437%
inactive: [3] 16% | [7] 21.9% | [9] 31.1% | [14] 10.9%
